Gal4-VP16 FLuc: Gal4-VP16 reporter inhibition counter-screen | Drosophila S2 Gal4-VP16 UAS-luciferase, luminescence, 20 h | Potency, µM (highest dose often 53.6 µM), without a hit: at the top dose activity, negative = inhibition, usual class: inhibitors | 310,000 compounds, 3.5% hits | AID 2546;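 also: Gal4-VP16 expression switched on by copper sulfate through the metallothionein promoter; nearly all actives have a fitted effect of over 50% in size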
TDP1 block: TDP1 (human) enzyme inhibition; Q9NUW8; recombinant TDP1, AlphaScreen DNA substrate cleavage; Potency, µM (titrated, usually from 130 µM), for inactives: at the highest dose activity change, negative = inhibition, usual class: inhibitors; 350,000 compounds, 0.28% hits; AID 485290; also: nearly all actives have a fitted effect of over 40% in size
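Here, a 5' biotin and 3' phosphotyrosine-FITC DNA oligonucleotide reports Tdp1 activity: intact substrate bridges AlphaScreen beads, while cleavage leaves a 3' phosphate and drops signal. All incubations at room temperature.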
DT40 TDP1 CPT: DT40-hTDP1 cell growth loss with CPT | chicken DT40 Tdp1-/-;hTDP1 cells + 20 nM CPT, ATP luminescence, 48 h | Potency, µM (series often up to 46.2 µM), for the others: top-dose activity change, negative = growth inhibition, most hits filed as inhibitors | 420,000 compounds, 12% hits; also: nearly all actives have a fitted effect of over 55% in size
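Chicken DT40 Tdp1-/- cells complemented with human TDP1, 400 cells/well, exposed to compounds plus 20 nM camptothecin for at least 48 h at 37 C; viability read as ATP content by CellTiter-Glo luminescence.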
RORgamma inh: inhibitors of mouse ROR gamma transcriptional activity; Potency, µM (doses to about 53.6 µM), for inactives: at the top dose activity change, negative = inhibition, hits mostly inhibitors; 310,000 compounds, 5.4% hits; AID 2551; Drosophila S2 Gal4-RORgamma UAS-luciferase reporter, 20 h; P51450; also: nearly all actives have a fitted effect of over 60% in size
Target sequence (P51450 whole entry, looked up, the tested form may be a part): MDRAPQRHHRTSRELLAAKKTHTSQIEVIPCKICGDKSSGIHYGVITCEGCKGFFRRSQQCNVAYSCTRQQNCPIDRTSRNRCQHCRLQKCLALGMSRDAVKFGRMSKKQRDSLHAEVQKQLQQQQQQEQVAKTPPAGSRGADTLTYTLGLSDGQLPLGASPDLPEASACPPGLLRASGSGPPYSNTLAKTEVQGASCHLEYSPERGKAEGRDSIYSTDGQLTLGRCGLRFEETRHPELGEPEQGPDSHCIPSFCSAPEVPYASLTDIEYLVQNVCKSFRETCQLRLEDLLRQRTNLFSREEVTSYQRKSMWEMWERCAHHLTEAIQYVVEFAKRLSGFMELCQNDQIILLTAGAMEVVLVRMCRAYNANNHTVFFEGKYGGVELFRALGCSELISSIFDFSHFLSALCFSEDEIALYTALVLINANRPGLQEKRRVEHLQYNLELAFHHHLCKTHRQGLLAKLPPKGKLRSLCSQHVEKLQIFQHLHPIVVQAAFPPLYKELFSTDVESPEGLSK
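Drosophila S2 cells stably expressing Gal4-DBD/mouse RORγ fusion under metallothionein promoter plus UAS-luciferase; compound 1 h, then 700 uM CuSO4 induction for 20 h at ambient temperature; inhibition read as reduced luminescence.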
DT40 TDP1 no CPT: qHTS for Inhibitors of human tyrosyl-DNA phosphodiesterase 1 (TDP1): qHTS in cells in absence of CPT. DT40 Tdp1-/- hTDP1 cells, no CPT, ATP luminescence, 48 h. Potency, µM (series often up to 46.2 µM), for the others: at the top dose activity change, negative = growth inhibition, usual class: inhibitors. 420,000 compounds, 15% hits; also: nearly all actives have a fitted effect of over 55% in size
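Chicken DT40 Tdp1-/- cells stably complemented with human TDP1 were seeded at 400 cells/well with DMSO in place of 20 nM camptothecin. After compound pinning, cells grew at least 48 hr at 37 °C; viability read by CellTiter-Glo luminescence.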
The depositor's hits bear a star; ! = not confirmed by another sample; [ ] = remark or other dose. Rows were chosen to be rich in hits. Some 19% of all compounds tested hit in one or more screens of this group. Calls follow the shape of the dose curve; as a rule, active = well fitted curve in the direction sought with a large enough effect; inconclusive = small, poorly fitted or top-dose-only effect, or another doubt; inactive = no such curve, though single readings can be large; an effect the other way counts as inactive or inconclusive. % is scaled to controls: 0 for no effect and ±100 for the full control effect; potency is read from the fitted curve at half-maximal effect.

Screening Cc1cccc(C)c1OCCNC(=O)c1ccc2ccccc2n1 returned Gal4-VP16 FLuc 16%[10 µM], TDP1 block 3%, DT40 TDP1 CPT 21µM*, RORgamma inh 9% and DT40 TDP1 no CPT 16µM*.
For Cc1ccc(C)c(N2CCN(C(=O)c3ccc4nc(N5CCOCC5)sc4c3)CC2)c1 the results were Gal4-VP16 FLuc 10%, TDP1 block 5%, DT40 TDP1 CPT inconclusive, RORgamma inh 40% and DT40 TDP1 no CPT 13µM*.
For C=CCNc1ncnc2c1ncn2[C@H]1CN(CCN2CCOCC2)C[C@@H](CO)O1 the results were DT40 TDP1 CPT -3% and DT40 TDP1 no CPT 10%.
For COc1cc2nc(N3CCCCC3)nc(NC3CCN(C)CC3)c2cc1OC the results were DT40 TDP1 CPT 7.9µM* and DT40 TDP1 no CPT 7.9µM*.
Screening C[C@@H]1CN([C@@H](C)CO)C(=O)c2c(c3ccccc3n2C)-c2ccccc2CO[C@H]1CN(C)C(=O)[C@H](Cc1ccccc1)N(C)C returned DT40 TDP1 CPT inconclusive and DT40 TDP1 no CPT 21µM*.
Screening Cc1nc(C(=O)NCCCO)cc2c1[nH]c1ccccc12 returned Gal4-VP16 FLuc -9%, DT40 TDP1 CPT inconclusive, RORgamma inh 9% and DT40 TDP1 no CPT inconclusive.
For CC1(C)CC(CC(=O)NNc2nc(-c3ccccc3)cs2)C(=O)O1 (stereo not given) the results were Gal4-VP16 FLuc -2%, TDP1 block -5%, DT40 TDP1 CPT inconclusive, RORgamma inh -1% and DT40 TDP1 no CPT inconclusive.
`Cc1ccc(Cl)cc1N1CCN(C(=O)c2ccc(NC(=O)c3nsc4ccccc34)cc2)CC1` gave TDP1 block 3%, DT40 TDP1 CPT inconclusive and DT40 TDP1 no CPT 18µM*.
`CC(=O)N1CCc2cc(Br)cc(S(=O)(=O)NCc3ccc(Cl)cc3)c21` gave Gal4-VP16 FLuc -6%, TDP1 block 4%, DT40 TDP1 CPT 16%, RORgamma inh 0% and DT40 TDP1 no CPT 0%.
Cc1nn(-c2ccccc2)c(OC(=O)C(C)C)c1Sc1ccc(Cl)cc1 was read as TDP1 block 6%, DT40 TDP1 CPT inconclusive and DT40 TDP1 no CPT 10µM*.
COc1ccc(-c2csc(Nc3ccccc3)[n+]2Cc2ccccc2)cc1 was read as Gal4-VP16 FLuc -14%, TDP1 block 5%, DT40 TDP1 CPT inconclusive, RORgamma inh -23% and DT40 TDP1 no CPT 15µM*.
Screening COc1ccc(N2CCN(S(=O)(=O)CCNC(=O)COc3cccc(OC)c3)CC2)cc1 returned Gal4-VP16 FLuc 7%, TDP1 block 4%, DT40 TDP1 CPT -17%, RORgamma inh -2% and DT40 TDP1 no CPT inconclusive.
Screening CN(C)Cc1nc2c(c(=O)[nH]1)C1(CCCCC1)Cc1ccccc1-2 returned Gal4-VP16 FLuc 5µM*, TDP1 block 4%, DT40 TDP1 CPT 18µM*, RORgamma inh 2.5µM* and DT40 TDP1 no CPT 23µM*.
C[C@H](NC(=O)c1nc[nH]c1C(=O)NC1CCN(C(=O)OC(C)(C)C)CC1)C(=O)OCc1ccccc1 was read as Gal4-VP16 FLuc inconclusive, TDP1 block 8%, DT40 TDP1 CPT inconclusive, RORgamma inh 14µM* and DT40 TDP1 no CPT inconclusive.
`CCOC(=O)c1c(C)oc2cc(Br)c(OC(=O)N3CCOCC3)cc12` gave Gal4-VP16 FLuc -8%, TDP1 block 2%, DT40 TDP1 CPT -27%, RORgamma inh 5% and DT40 TDP1 no CPT -24%.
COc1ccc(C2=NNC(=Nc3cc(S(=O)(=O)N(C)C)ccc3C)SC2)c(OC)c1 was read as Gal4-VP16 FLuc -17%, TDP1 block 6%, DT40 TDP1 CPT inconclusive, RORgamma inh 18% and DT40 TDP1 no CPT 16µM*.
For FC(F)(F)c1cccc(Nc2nc3nonc3nc2Nc2ccc(Cl)cc2)c1 the results were DT40 TDP1 CPT 0.23µM* and DT40 TDP1 no CPT 0.58µM*.
For CCCCNC(=O)CCCCCn1c(=O)[nH]c2cc(C(=O)OC)ccc2c1=O the results were Gal4-VP16 FLuc -2%, TDP1 block 1%, DT40 TDP1 CPT inconclusive, RORgamma inh -24% and DT40 TDP1 no CPT -49%.
CCN(CC)CCNC(=O)c1cn(C)c2ccc(S(=O)(=O)N(C)C3CCCCC3)cc2c1=O was read as Gal4-VP16 FLuc 1%, TDP1 block 0%, DT40 TDP1 CPT -20%, RORgamma inh 6% and DT40 TDP1 no CPT -14%.
For CCn1cc(CN2CCCC(C(=O)Nc3ccc(-c4cscn4)cc3)C2)cn1 (stereo not given) the results were Gal4-VP16 FLuc 2%, TDP1 block 2%, DT40 TDP1 CPT 13%, RORgamma inh 8% and DT40 TDP1 no CPT -3%.
Screening CCCC[C@H]1COCCS(=O)(=O)N1Cc1cccc(F)c1 returned Gal4-VP16 FLuc 0%, DT40 TDP1 CPT inconclusive, RORgamma inh -4% and DT40 TDP1 no CPT 13µM*!.
Cc1cc(=O)nc2c3ccccc3n(CC(=O)NCCCN3CCCCC3C)n12 (stereo not given) was read as Gal4-VP16 FLuc 7%, TDP1 block -1%, DT40 TDP1 CPT 1%, RORgamma inh -20% and DT40 TDP1 no CPT 9%.
`CCN(CC)C(=O)C1=C(C)N(Cc2ccc(F)cc2)C(=O)C(CC(=O)NC(c2ccccc2)c2ccccc2)C1` (stereo not given) gave DT40 TDP1 CPT inconclusive and DT40 TDP1 no CPT 21µM*.
Cc1ccc(N2CC(=O)Nc3c(oc4nc(-c5ccccc5)cc(C)c34)C2=O)cc1 was read as Gal4-VP16 FLuc 15%, DT40 TDP1 CPT -5%, RORgamma inh -16% and DT40 TDP1 no CPT -24%.
Screening COc1ccc(N2CCN(CCCNC(=O)c3ccc4nc(N5CCCCC5)sc4c3)CC2)cc1 returned TDP1 block 8%, DT40 TDP1 CPT 16µM* and DT40 TDP1 no CPT inconclusive.
Screening CN=c1scc(-c2ccccc2F)n1/N=C/c1ccc[nH]1 returned Gal4-VP16 FLuc 0.63µM*, TDP1 block 5%, DT40 TDP1 CPT -11%, RORgamma inh 0.022µM* and DT40 TDP1 no CPT inconclusive.
`O=C1CC(c2cccc(Cl)c2)CC(O)=C1C=NCCCO` (stereo not given) gave Gal4-VP16 FLuc -3%, TDP1 block 5%, DT40 TDP1 CPT -13%, RORgamma inh 13% and DT40 TDP1 no CPT -28%.
COc1cc(OC)nc(C(NC(=O)C2CCN(Cc3c[nH]c4ccccc34)CC2)c2ccc(Cl)cc2)n1 (stereo not given) was read as DT40 TDP1 CPT inconclusive and DT40 TDP1 no CPT 18µM*.
Screening CCCOc1cccc(C2c3c(oc4ccc(F)cc4c3=O)C(=O)N2CCCN2CCOCC2)c1 (stereo not given) returned TDP1 block 1%, DT40 TDP1 CPT -3% and DT40 TDP1 no CPT 2%.
`O=C(C[C@H]1C/C=C\CC[C@H](Cc2ccc(F)cc2)C(=O)OC[C@H]2CCCN2C1=O)N[C@H](CO)Cc1ccccc1` gave TDP1 block 2%, DT40 TDP1 CPT 23µM* and DT40 TDP1 no CPT 21µM*.

Screening data (PubChem BioAssay)
